Results filed as inconclusive are left out. Entries that show only a call come without a potency. Active and inactive are the calls of the source. The call rests on the fitted dose curve; in most records, active means well fitted curve in the direction sought with a large enough effect; inconclusive means small, poorly fitted or top-dose-only effect, or another doubt; inactive means no such curve, though single readings can be large; an effect the other way counts as inactive or inconclusive.
Legend:
[1] = tested on: Zika virus NS2B-NS3 protease; experiment: Primary screen GU AMC qHTS for Zika virus inhibitors (AID 1347154); further: nearly all actives have a fitted effect of over 70% in size; further: potency means the concentration at half of the fitted maximal effect
Method in brief: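 Unlinked Zika NS2B hydrophilic domain–NS3 protease complex at 25 nM in 10 mM Tris-HCl pH 8.0, 0.01% Tween 20, with an AMC peptide substrate. Fluorescence change (340/450 nm) over 15 min at room temperature, normalized to controls, fitted to 4-parameter Hill.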

[2] = qHTS of pediatric cancer cell lines to identify multiple opportunities for drug repurposing: Confirmatory screen for OHS-50 cells (AID 1347128); further: nearly all actives have a fitted effect of over 55% in size; further: potency means the concentration at half of the fitted maximal effect
Method in brief: (§1)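 Viability after 48 h compound treatment at 37C, 500-1,000 cells/well, read as ATP luminescence with CellTiter-Glo. Primary screens used 11-point (MIPE, 0.78 nM-46 µM) or 8-point (NPC, 0.59 nM-46 µM) final concentrations; follow-up screens used 11-point dilutions.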

[3] = qHTS of pediatric cancer cell lines to identify multiple opportunities for drug repurposing: Confirmatory screen for SK-N-SH cells (AID 1347129);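 further: cells exposed to compound for 48 h before viability read; nearly all actives have a fitted effect of over 60% in size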; further: potency means the concentration at half of the fitted maximal effect
Method in brief: as §1

Furin (Homo sapiens) = Furin (Homo sapiens) (UniProt P09958); experiment: Furin counterscreen qHTS for Zika virus inhibitors (AID 1347149);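 further: purified recombinant full-length human furin enzyme at 5 nM; fluorescence gain from furin cutting a BOC-RVRR-AMC peptide substrate over 15 min; top concentration of the series differs between compounds; nearly all actives have a fitted effect of over 70% in size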
Sequence of Furin (Homo sapiens) (P09958 whole entry, looked up): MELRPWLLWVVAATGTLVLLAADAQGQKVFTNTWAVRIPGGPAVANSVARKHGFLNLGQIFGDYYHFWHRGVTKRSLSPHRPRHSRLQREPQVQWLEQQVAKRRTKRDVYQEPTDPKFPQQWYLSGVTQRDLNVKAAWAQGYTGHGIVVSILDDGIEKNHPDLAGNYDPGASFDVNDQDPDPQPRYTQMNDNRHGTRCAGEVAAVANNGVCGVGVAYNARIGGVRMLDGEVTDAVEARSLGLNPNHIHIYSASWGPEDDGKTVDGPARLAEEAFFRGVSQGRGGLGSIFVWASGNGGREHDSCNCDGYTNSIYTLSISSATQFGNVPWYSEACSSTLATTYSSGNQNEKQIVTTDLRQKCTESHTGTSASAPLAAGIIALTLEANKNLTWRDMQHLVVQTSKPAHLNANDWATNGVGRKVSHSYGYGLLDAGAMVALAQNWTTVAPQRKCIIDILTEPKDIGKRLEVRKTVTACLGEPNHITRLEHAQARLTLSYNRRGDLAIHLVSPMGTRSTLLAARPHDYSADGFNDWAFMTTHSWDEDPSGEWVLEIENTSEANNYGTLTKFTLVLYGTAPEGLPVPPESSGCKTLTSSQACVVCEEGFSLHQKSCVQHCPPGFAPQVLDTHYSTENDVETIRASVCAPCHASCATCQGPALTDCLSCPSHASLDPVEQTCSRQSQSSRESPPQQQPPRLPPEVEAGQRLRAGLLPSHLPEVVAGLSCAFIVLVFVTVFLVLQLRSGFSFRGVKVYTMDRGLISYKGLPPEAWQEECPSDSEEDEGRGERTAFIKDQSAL
Method in brief: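 Counterscreen measures cleavage of 2 microM BOC-RVRR-AMC, below its ~15 microM Km, by 5 nM full-length human furin at pH 7.0 after a 15-min compound preincubation. Inhibition derives from the 15-min fluorescence increase at 37C.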

[4] = tested on: Zika virus NS2B-NS3 protease (linked construct); experiment: Confirmatory screen NINDS AMC qHTS for Zika virus inhibitors (AID 1347152);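 further: AMC fluorescence gain from cleaved Bz-Nle-KRR-AMC substrate over 15 min; top concentration of the series differs between compounds; nearly all actives have a fitted effect of over 70% in size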
Method in brief: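 Concentration-response confirmation used the NINDS linked protease (NS2B hydrophilic domain joined to NS3 protease domain), 1 nM, with a 15-min compound preincubation. Substrate, Nle-KRR-AMC at 10 microM, was read by UV fluorescence before and after 15 min.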

[5] = tested on: Zika virus NS2B-NS3 protease (unlinked complex); experiment: Confirmatory screen GU AMC qHTS for Zika virus inhibitors (AID 1347153); further: nearly all actives have a fitted effect of over 70% in size
Method in brief: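 Unlinked enzyme 25 nM, Tris pH 8.0/0.01% Tween 20; cpd 15 min RT, dark; + AMC substrate 10 µM (Km 18.3 µM); 340/450 nm read at t0 and 15 min; % inhibition → 4-param fit.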

[6] = Confirmatory screen NINDS Rhodamine qHTS for Zika virus inhibitors (AID 1347161); further: nearly all actives have a fitted effect of over 60% in size; further: potency means the concentration at half of the fitted maximal effect
Method in brief: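 Enzyme (25 nM, linked NS2B-NS3) was preincubated 15 min with compound in 10 mM Tris-HCl pH 8.0, 0.01% Tween 20. Rhodamine110 substrate (1.5 microM) was then added and fluorescence read at start and after 15 min.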

[7] = Vero cells viability qHTS for Zika virus inhibitors (AID 1347167)
Method in brief: (§2)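 qHTS titration; 24-48 h compound exposure, 37 degrees C/5% CO2; DMEM, 4% FBS; CellTiter Glo ATP luminescence.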

[8] = HepG2 cells viability qHTS for Zika virus inhibitors (AID 1347168)
Method in brief: as §2

[9] = tested on: Zika virus NS2B-NS3 protease (linked construct); experiment: Primary screen NINDS Rhodamine qHTS for Zika virus inhibitors (AID 1347160); details: outcome: dose series up to 57.1 µM; further: nearly all actives have a fitted effect of over 55% in size
Method in brief: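 Single-chain NS2B-NS3 protease, 25 nM, pH 8.0; compounds preincubated 15 min. Activity: Rhodamine110 release from 1.5 microM substrate over 15 min, room temperature, data fitted to 4-parameter Hill.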

[10] = molecular target: N-terminal Xaa-Pro-Lys N-methyltransferase 1 (Homo sapiens) (UniProt Q9BV86); experiment: qHTS Assay for Inhibitors of N-terminal methyltransferase 1 (NTMT1): LOPAC validation of the NTMT1 SAHH-coupled ThioGlo3 Assay (AID 1347143)
Sequence of N-terminal Xaa-Pro-Lys N-methyltransferase 1 (Homo sapiens) (Q9BV86 whole entry, looked up): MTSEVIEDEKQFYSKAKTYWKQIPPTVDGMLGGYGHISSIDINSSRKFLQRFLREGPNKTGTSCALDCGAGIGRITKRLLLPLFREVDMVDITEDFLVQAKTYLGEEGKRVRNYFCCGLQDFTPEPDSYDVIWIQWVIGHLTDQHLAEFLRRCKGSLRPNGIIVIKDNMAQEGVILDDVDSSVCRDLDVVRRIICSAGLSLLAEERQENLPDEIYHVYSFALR
Method in brief: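 Steps: dispense 125nM NTMT1; pin-transfer test compounds at several concentrations, with 1uM RCC1-6 peptide as control; incubate 1 min; start with reagent holding 100uM SAM, 10uM SAHH, 15uM ThioGlo3; read at 0 and 30 min.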

[11] = tested on: Zika virus NS2B-NS3 protease (unlinked); experiment: Optimization of GU AMC qHTS for Zika virus inhibitors: Unlinked NS2B-NS3 protease assay (AID 1347151); further: series mostly up to about 52 µM; nearly all actives have a fitted effect of over 80% in size
Method in brief: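 In this qHTS, compounds acted on 25 nM unlinked Zika NS2B–NS3 in pH 8.0 Tris/Tween buffer. Cleavage of an AMC peptide ran 15 min at room temperature, to about 20% conversion.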

[12] = molecular target: Lysine-specific demethylase 5B (Homo sapiens) (UniProt Q9UGL1); experiment: Optimization screen for KDM5B Histone Demethylases FDH coupled qHTS against the LOPAC library (AID 1347166)
Sequence of Lysine-specific demethylase 5B (Homo sapiens) (Q9UGL1 whole entry, looked up): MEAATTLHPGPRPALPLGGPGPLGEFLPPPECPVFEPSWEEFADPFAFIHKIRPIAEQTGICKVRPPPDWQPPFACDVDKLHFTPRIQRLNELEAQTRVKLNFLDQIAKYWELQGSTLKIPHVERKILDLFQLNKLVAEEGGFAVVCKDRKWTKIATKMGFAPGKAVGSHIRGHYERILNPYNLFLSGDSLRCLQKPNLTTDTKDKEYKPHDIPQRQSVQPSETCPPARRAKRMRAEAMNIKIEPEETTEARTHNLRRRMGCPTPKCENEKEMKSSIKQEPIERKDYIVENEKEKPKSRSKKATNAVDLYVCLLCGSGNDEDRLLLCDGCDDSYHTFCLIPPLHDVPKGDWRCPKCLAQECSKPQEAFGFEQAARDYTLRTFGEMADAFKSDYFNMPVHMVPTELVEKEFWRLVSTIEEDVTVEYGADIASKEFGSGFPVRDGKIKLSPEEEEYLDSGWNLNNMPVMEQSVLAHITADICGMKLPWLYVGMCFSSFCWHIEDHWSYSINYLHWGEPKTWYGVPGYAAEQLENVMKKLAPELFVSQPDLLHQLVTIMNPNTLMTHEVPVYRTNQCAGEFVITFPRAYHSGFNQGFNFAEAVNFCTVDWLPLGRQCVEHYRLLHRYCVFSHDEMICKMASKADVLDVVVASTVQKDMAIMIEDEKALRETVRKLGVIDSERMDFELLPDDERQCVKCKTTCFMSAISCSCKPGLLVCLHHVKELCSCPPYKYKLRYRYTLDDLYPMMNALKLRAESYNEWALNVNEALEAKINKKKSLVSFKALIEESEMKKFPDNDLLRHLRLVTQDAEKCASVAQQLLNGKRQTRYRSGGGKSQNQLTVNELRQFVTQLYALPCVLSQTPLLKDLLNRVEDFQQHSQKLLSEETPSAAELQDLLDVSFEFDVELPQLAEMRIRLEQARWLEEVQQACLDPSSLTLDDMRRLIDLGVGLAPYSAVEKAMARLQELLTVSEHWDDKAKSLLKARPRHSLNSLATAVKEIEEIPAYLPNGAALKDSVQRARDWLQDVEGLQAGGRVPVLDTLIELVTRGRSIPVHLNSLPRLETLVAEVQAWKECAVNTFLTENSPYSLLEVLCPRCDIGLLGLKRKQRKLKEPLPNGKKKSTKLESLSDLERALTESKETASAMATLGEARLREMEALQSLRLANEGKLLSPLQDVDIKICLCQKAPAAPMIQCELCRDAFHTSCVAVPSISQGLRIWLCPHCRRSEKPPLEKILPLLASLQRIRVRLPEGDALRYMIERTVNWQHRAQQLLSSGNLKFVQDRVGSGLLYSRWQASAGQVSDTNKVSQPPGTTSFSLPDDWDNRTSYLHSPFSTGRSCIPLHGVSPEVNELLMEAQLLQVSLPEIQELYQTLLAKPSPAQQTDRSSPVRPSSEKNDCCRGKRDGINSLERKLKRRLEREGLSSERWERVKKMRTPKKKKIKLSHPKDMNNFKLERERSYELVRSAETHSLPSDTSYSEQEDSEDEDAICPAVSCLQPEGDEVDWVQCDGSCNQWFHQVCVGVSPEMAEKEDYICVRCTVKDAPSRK
Method in brief: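 KDM5BDeltaAP (200nM final) in 50mM HEPES pH 7.5, 0.01% Tween-20 was preincubated with compound for 10 min at room temperature. A substrate mix of 12.5uM H3K4Me3, 25uM a-ketoglutarate, ascorbate, Fe2+, NAD+ and formaldehyde dehydrogenase was then added. NADH fluorescence (340/450 nm) was read initially and after 30 min.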

[13] = Confirmatory screen GU Rhodamine qHTS for Zika virus inhibitors qHTS (AID 1347157); details: purified enzyme assay, Rhodamine110 substrate fluorescence, 15 min
Method in brief: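 Compounds, tested up to 114 microM, were incubated for 15 minutes with 25 nM unlinked NS2B-NS3 protease at pH 8.0. Cleavage of 1.5 microM Rhodamine110 substrate was then followed by fluorescence for 15 minutes.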

[14] = Tertiary RLuc qRT-PCR qHTS assay for Zika virus inhibitors (AID 1347169); further: top concentration of the series differs between compounds; nearly all actives have a fitted effect of over 55% in size
Method in brief: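 Inhibition of ZIKV-RLuc replication in Vero cells, read as Renilla luminescence 1-1.5 hrs after live-cell substrate addition, following 48-72 hrs infection at MOI 1-2 in presence of compound.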

[15] = OV-KATE Cancer Cell Toxicity qHTS against the NCATS CANVASS Library (AID 1347345)
Method in brief: (§3)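 Quantitative HTS format: an 11-concentration series was applied to 1000 cells/well following a 4-hour attachment. Cultures ran 72 hours before ATP luminescence detection by CellTiter-Glo.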

[16] = HPAF-II Cancer Cell Toxicity qHTS against the NCATS CANVASS Library (AID 1347346); further: series mostly up to about 38 µM; nearly all actives have a fitted effect of over 55% in size
Method in brief: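 Cytotoxicity read-out was CellTiter-Glo luminescence after 72 h at 37 degrees C exposure of HPAF-II cells (1000/well) to compounds in an 11-point titration.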

[17] = UWB1.289 Cancer Cell Toxicity qHTS against the NCATS CANVASS Library (AID 1347347); further: series mostly up to about 38 µM; nearly all actives have a fitted effect of over 60% in size
Method in brief: as §3

[18] = OV-SAHO Cancer Cell Toxicity qHTS against the NCATS CANVASS Library (AID 1347348)
Method in brief: as §3

[19] = Panc-1005 Cancer Cell Toxicity qHTS against the NCATS CANVASS Library (AID 1347349); further: series mostly up to about 38 µM; nearly all actives have a fitted effect of over 60% in size
Method in brief: as §3

## Nc1ccccc1C(=O)OCC(O)CO (stereo not given)
[1]
  Potency: 16.1 µM (active)

## Clc1ccc(C(OCCN2CCCCC2)c2ccccc2)cc1 (stereo not given)
[1]
  Potency: inactive

## CCc1ccc(C2CCNCC2)cc1
[2]
  Potency: inactive
[3]
  Potency: inactive
[1]
  Potency: inactive

## O=C(O)Cc1ccccc1
[3]
  Potency: inactive
[1]
  Potency: inactive

## Oc1ccc([C@H]2CNCc3c2ccc(O)c3O)cc1O
Furin (Homo sapiens)
  outcome: inactive
[4]
  outcome: inactive
[5]
  outcome: inactive
[1]
  Potency: 10.2 µM (active)
[6]
  Potency: inactive
[7]
  outcome: inactive
[8]
  outcome: inactive

## ClC1=C(Cl)C2(Cl)C(CBr)CC1(Cl)C2(Cl)Cl (stereo not given)
[2]
  Potency: inactive
[3]
  Potency: inactive
[1]
  Potency: inactive

## c1ccc2c(c1)Sc1ccccc1N2CC1CN2CCC1CC2 (stereo not given)
[1]
  Potency: inactive

## CC1Sc2c(C(=O)O)c(=O)c3cc(F)c(N4CCNCC4)cc3n21 (stereo not given)
[2]
  Potency: inactive
[3]
  Potency: inactive
[1]
  Potency: inactive

## C[C@@H]1C[C@@H]([C@H](O)CC2CC(=O)NC(=O)C2)C(=O)[C@@H](C)C1
[2]
  Potency: 0.928 µM (active)
[1]
  Potency: inactive

## COc1cc(C[C@@H](C)N)c(OC)cc1C
[1]
  Potency: inactive

## CN1[C@@H]2CC[C@H]1CC(OC(=O)c1cc(Cl)cc(Cl)c1)C2 (stereo not given in full)
[2]
  Potency: inactive
[1]
  Potency: inactive

## CCOP(=S)(OCC)O/N=C(\C#N)c1ccccc1
[1]
  Potency: inactive

## Cc1ncc2n1-c1ccc(Cl)cc1C(c1ccccc1F)=NC2
[1]
  Potency: inactive

## C1CN2CCC1CC2
[1]
  Potency: inactive

## C[C@@H]1O[C@@H](O[C@@H]2C=C3CC[C@@H]4[C@H](CC[C@]5(C)[C@@H](c6ccc(=O)oc6)CC[C@]45O)[C@@]3(C)CC2)[C@H](O)[C@H](O)[C@H]1O
[3]
  Potency: 0.0264 µM (active)
[1]
  Potency: inactive

## NC1(c2ccccc2)CCCCC1
[1]
  Potency: inactive

## Cc1ccc([N+](=O)[O-])[c]2c1[O][Hg]2
[2]
  Potency: 2.61 µM (active)
[3]
  Potency: 3.72 µM (active)
[1]
  Potency: inactive

## COc1ccc2c(C(=O)c3ccc(Cl)cc3)c(C)n(CC(=O)O)c2c1
[2]
  Potency: inactive
[3]
  Potency: inactive
[1]
  Potency: inactive
[9]
  outcome: inactive

## CC(Cc1ccc2c(c1)OCO2)NO (stereo not given)
[1]
  Potency: inactive

## CC1N=C(N)OC1c1ccccc1 (stereo not given)
[1]
  Potency: inactive

## C[C@H]1CNCCc2ccc(Cl)cc21
[1]
  Potency: inactive

## COc1ccc(CN2CCNCC2)c(OC)c1OC
[1]
  Potency: inactive

## COc1ccc(C(=O)N2CCCC2=O)cc1
[3]
  Potency: inactive
[10]
  outcome: inactive
[11]
  outcome: inactive
[1]
  Potency: inactive
[12]
  outcome: inactive

## CN(C)C(=S)SSC(=S)N(C)C
[3]
  Potency: 11.8 µM (active)
[1]
  Potency: inactive

## C[C@@H]1CN(C2CCC(C#N)(c3ccc(F)cc3)CC2)CC[C@]1(C(=O)O)c1ccccc1 (stereo not given in full)
[1]
  Potency: inactive

## O=C(O)c1nn(Cc2ccc(Cl)cc2Cl)c2ccccc12
[10]
  outcome: inactive
[1]
  Potency: inactive
[12]
  outcome: inactive

## COC(=O)C1=CCCN(C)C1
[2]
  Potency: inactive
[3]
  Potency: inactive
[10]
  outcome: inactive
[11]
  outcome: inactive
[1]
  Potency: inactive
[12]
  outcome: inactive

## CC[n+]1c(-c2ccccc2)c2cc(N)ccc2c2ccc(N)cc21
[2]
  Potency: 1.17 µM (active)
[3]
  Potency: inactive

## CCCCCCCCCCCC[N+](C)(C)CCOc1ccccc1
[2]
  Potency: 20.8 µM (active)
[3]
  Potency: 20.9 µM (active)
[1]
  Potency: inactive

## NC(=O)CN1CCCC1=O
[10]
  outcome: inactive
[11]
  outcome: inactive
[1]
  Potency: inactive
[12]
  outcome: inactive

## CC(C)=CCN1CC[C@@]2(C)c3cc(O)ccc3C[C@@H]1[C@@H]2C
Furin (Homo sapiens)
  outcome: inactive
[11]
  outcome: inactive
[1]
  Potency: inactive
[7]
  outcome: inactive
[8]
  outcome: inactive

## CN1CCC(N(Cc2ccccc2)c2ccccc2)CC1
[1]
  Potency: inactive

## Oc1c(Br)cc(Br)cc1Br
[1]
  Potency: inactive

## CCCCCCCCC(=O)NCc1ccc(O)c(OC)c1
[2]
  Potency: inactive
[3]
  Potency: inactive
[1]
  Potency: inactive

## CC1=C2[C@H]3OC(=O)[C@@H](C)[C@@H]3CC[C@@]2(C)C=CC1=O
[1]
  Potency: inactive

## CCC(=O)OC1(c2ccccc2)CCN(C)CC1
[1]
  Potency: inactive

## C[C@H](CN1CCOCC1)C(C(=O)N1CCCC1)(c1ccccc1)c1ccccc1
[1]
  Potency: inactive

## Cc1nnc2n1-c1sc(CCc3ccc(CC(C)C)cc3)cc1C(c1ccccc1Cl)=NC2C (stereo not given)
[13]
  Potency: 44.1 µM (active)
[6]
  Potency: 44.1 µM (active)
[14]
  outcome: inactive

## CN(C)CCc1c[nH]c2ccccc12
[15]
  outcome: inactive
[16]
  outcome: inactive
[17]
  outcome: inactive
[18]
  outcome: inactive
[19]
  outcome: inactive

— PubChem BioAssay (NCATS)
